Molecules are shown by their SMILES. Results filed as inconclusive are left out. Activity calls are given as the source filed them. Unless noted, no stated cut-off is given here; in the data, active means inhibition above about 30%; inactive means the rest.

As usually defined, the viability is a read-out of living cells in per cent, often relative to untreated cells. In general, inhibition refers to the drop in the measured response relative to a control, in per cent.

The nature of assay [1]: Her2 expression decrease, cell viability multiplex – SKBR3 breast tumor cells, AlphaScreen, ATP viability, primary screen (AID 461;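 active means Her2 level under about 52% in both replicate screens, with viability over 70% of control, limit read from the data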;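 on Her2 level: lower value means less Her2 protein in the cells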;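 on viability: percent of carrier control wells set as 100% viability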). The following applies: SKBR3 Her2 protein level, 18-24 h, measured here: SKBR3 viability, ATP luminescence, at 10 µM.
Assay [2] concerns the target Receptor tyrosine-protein kinase erbB-2 (Homo sapiens) (UniProt P04626). The description is as above. The note with it: 18-24 h, at 10 µM, stronger effect = lower value.
A short description of assay [3]: reduced viability of SK-BR-3 breast cancer cells – cell-based, 24 h, human, pilot screen (AID 572;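 active means viability at or below 10% of carrier control in both of two separate runs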;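 further: compound exposure lasted between 18 and 24 h rather than exactly 24 h; 100% = carrier-treated control wells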). The following applies: SK-BR-3 viability, CellTiter-Glo luminescence, at 10 µM, stronger effect = lower value. Background: ATP-based viability assays read luminescence as a measure of living cells.
Assay [4] in a line: HUVEC growth inhibition – cell-based, human, primary screen (AID 575;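 active means viability at or below 30% in both replicate assays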;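 further: 100% = median of untreated cell wells with 0.1% DMSO on each plate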). The following applies: HUVEC proliferation, CellTiter-Glo luminescence, 72 h; at 10 µM; stronger effect = lower value.
Assay [5] is described as follows: H69AR cell proliferation blockers – human, duplicate replicates, primary screen (AID 580;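 active means viability at or under a set limit in both replicates, limit being median viability minus 3 SD, cut at about 48% in these data, passing the limit was not always enough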;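 further: 100% = mean luminescence of untreated wells and 0% = no signal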). The note with it: H69AR lung tumor cells viability, ATP luminescence, 72 h; at 10 µM; stronger effect = lower value.
Assay [6] can be described thus: MRP1 drug-resistance reversers in H69AR cells – cell-based, doxorubicin co-treatment, pilot screen (AID 601;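 active means viability loss from added drug above about 55%, and viability with drug at most 40%, in both replicates, limit read from the data, passing the limit was not always enough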). The following applies: CellTiter-Glo, 72 h, at 10 µM; for differential viability (reversal): stronger effect = higher value.
The nature of assay [7]: yeast transport mutant growth inhibition pilot in 384-well plates, post-Golgi transport modulator project (AID 636; in the data active means inhibition above about 31%). The following applies: absorbance 615 nm, about 18 h, stronger effect = higher value.
Assay [8] can be described thus: growth suppression of yeast trafficking mutant, preliminary HTS, modulators of trafficking downstream of Golgi apparatus project, 1536-format plate, OD 615 nm (AID 637). The following applies: yeast transport mutant growth, absorbance 615 nm, 18 h; stronger effect = higher value.
Assay [9] in a line: S. cerevisiae growth inhibition in permissive medium (OD615), pilot counter-assay for S. cerevisiae lifespan shortening project, permissive growth control (AID 705;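 active means growth inhibition above 25% in both replicates, a cutoff set 3 SD above the mean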). The note with it: OD615, 24 h, at 10 µM, stronger effect = higher value.
Assay [10] can be described thus: S. cerevisiae growth inhibition in restrictive medium, OD615, pilot screen, restrictive growth control, yeast lifespan reduction project (AID 706;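 active means growth inhibition above a set limit, 3 SD over mean compound inhibition, in both replicates, cut at about 43% in these data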;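 further: modified DeaD lifespan yeast strain shifted to restrictive glucose medium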). The note with it: OD615, 48 h, at 10 µM, stronger effect = higher value.
The nature of assay [11]: doxorubicin toxicity protection in MRP-1 cells – H69AR cells, CellTiter-Glo, duplicate, MRP-1 activator project, pilot screen (AID 807;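 active means viability increase at or above a cutoff of the median across tested compounds plus 3 SD, cut at about 8.5% in these data, passing the limit was not always enough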;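 further: compound pretreatment 18-22 h then 72 h combined with doxorubicin; 0% = doxorubicin alone and 100% = vehicle without doxorubicin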). The note with it: H69AR viability with doxorubicin, CellTiter-Glo luminescence; at 10 µM; stronger effect = higher value.
Assay [12] can be described thus: viability of PTEN-null HCT116 cells – cell-based, HCT116 clonal line, CellTiter-Glo, pilot screen (AID 824;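 active means viability at or below 27.92% in each of two runs, the all-compound median minus 4 SD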;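 further: 0% = 20 µM Hyamine control and 100% = vehicle cell control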). The note with it: HCT116 PTEN-deleted viability, 60 h, at 10 µM, stronger effect = lower value.
The nature of assay [13]: RAM pathway blockade in budding yeast – dse1pr::URA3 reporter, 5-FOA selection, pilot screen (AID 869;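 active means inhibition over a set limit, the all-compound mean plus 3 SD, in both replicate runs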;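 further: 0% = DMSO wells with no growth and 100% = 10 µM 1-NA-PP1 with full growth; RAM network block rescues cells from 5-FOA so hits raise OD615 growth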). The following applies: S. cerevisiae dse1pr::URA3 5-FOA growth, OD615, 2 d; at 10 µM; stronger effect = higher value; strain carries analog-sensitive mutant Cbk1 kinase.
Assay [14] in a line: RAM signaling pathway blockade in yeast – S. cerevisiae, Pdr1DBD-CYC8 efflux-inhibited sensitized strain, primary screen (AID 1298;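 active means RAM network inhibition above 8.4% in each of two replicates, 3 SD over the compound average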;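 further: 0% = DMSO untreated cells without growth and 100% = 10 µM 1-NA-PP1 full growth; higher means more yeast growth rescued from 5-FOA killing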). The note with it: S. cerevisiae cbk1-as DSE1-URA3 strain, 5-FOA growth OD615, 2 d; at 50 µM; stronger effect = higher value.
A short description of assay [15]: viability of HCT116 without oncogenic beta-catenin – human colon tumor cells, pilot screen (AID 823;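 active means cell viability at or below a set limit in both duplicate runs, the limit being the all-compound median minus 4 SD, cut at about 23% in these data, passing the limit was not always enough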;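 further: 0% = wells killed by 20 µM Hyamine and 100% = untreated DMSO cell wells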). The note with it: HCT116 beta-catenin knockout viability, CellTiter-Glo, 60 h; at 10 µM; stronger effect = lower value.
Where [16] appears, read: H69AR cells + 2 uM doxorubicin, measured here: viability with 2 uM doxorubicin, stronger effect = lower value.
The mark [17] stands for this setting: H69AR cells, compound alone cytotoxicity.

Sequence of Receptor tyrosine-protein kinase erbB-2 (Homo sapiens) (P04626 whole entry, looked up): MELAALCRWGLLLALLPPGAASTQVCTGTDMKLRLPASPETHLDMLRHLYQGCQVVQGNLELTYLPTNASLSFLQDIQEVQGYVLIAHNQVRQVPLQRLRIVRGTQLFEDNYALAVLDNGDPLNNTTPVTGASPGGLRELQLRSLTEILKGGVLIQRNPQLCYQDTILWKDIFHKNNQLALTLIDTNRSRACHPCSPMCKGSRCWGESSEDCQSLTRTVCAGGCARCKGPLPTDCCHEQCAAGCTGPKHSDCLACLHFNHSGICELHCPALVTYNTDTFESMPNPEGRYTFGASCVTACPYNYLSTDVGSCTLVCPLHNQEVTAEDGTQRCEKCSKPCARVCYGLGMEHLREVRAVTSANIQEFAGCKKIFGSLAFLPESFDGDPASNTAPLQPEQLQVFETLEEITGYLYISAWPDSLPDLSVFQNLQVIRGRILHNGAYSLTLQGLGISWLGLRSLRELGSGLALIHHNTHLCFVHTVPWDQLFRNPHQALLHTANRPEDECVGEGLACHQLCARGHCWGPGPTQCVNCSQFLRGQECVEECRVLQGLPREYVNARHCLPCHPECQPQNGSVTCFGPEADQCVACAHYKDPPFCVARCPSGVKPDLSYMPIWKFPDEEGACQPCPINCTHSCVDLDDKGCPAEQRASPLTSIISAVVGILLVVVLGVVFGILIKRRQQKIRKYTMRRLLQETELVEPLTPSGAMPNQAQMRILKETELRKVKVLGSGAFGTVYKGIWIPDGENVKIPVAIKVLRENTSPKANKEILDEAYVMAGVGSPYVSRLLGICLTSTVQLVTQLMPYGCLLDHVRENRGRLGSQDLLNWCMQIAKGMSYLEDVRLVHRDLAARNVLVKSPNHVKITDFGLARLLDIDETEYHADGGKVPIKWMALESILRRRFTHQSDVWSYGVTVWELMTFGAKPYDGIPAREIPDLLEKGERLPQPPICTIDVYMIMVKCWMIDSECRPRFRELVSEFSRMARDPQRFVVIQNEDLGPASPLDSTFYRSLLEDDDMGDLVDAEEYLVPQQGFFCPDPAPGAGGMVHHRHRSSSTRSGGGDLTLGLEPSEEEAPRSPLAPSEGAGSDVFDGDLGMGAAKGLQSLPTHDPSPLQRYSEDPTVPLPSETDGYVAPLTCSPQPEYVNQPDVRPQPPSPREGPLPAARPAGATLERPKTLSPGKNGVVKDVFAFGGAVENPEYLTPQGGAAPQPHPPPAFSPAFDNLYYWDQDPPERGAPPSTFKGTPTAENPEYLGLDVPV

On to `CCOC(=O)CCCOC(=O)c1ccc(S(=O)(=O)N(C)C)cc1`, for which the viability in assay [1] was 95%; in assay [3], 95% (inactive); in assay [4], 88.7% (inactive); in assay [5], 100% (inactive); in assay [6] (setting [16]) it was 98.7%; in [6] (setting [17]) it was 100%. Also, the viability in assay [12] is 89.6% (inactive). Further, in assay [2], the Her2 level was 84.5% (inactive). Further, the differential viability (reversal) in assay [6] (H69AR cells + 2 uM doxorubicin) was 1.72% (inactive). In addition, the inhibition was -6.49% (inactive) in assay [7], 2.79% (inactive) in assay [8] and 1.5% (inactive) in assay [13]. Further, the growth inhibition in [9] was -13.7% (inactive); in assay [10] it was -2.25% (inactive). In addition, the viability increase in [11] is -2% (inactive). Also, the RAM network inhibition in assay [14] is 4.96% (inactive).

For `CCOC(=O)c1cc2c(=O)n3ccccc3nc2n(CC2CCCO2)c1=NC(C)=O` (stereo unspecified), the viability is 99% in [1]; 99% (inactive) in [3]; 102% (inactive) in assay [4]; 81.1% (inactive) in [5]; 97.6% (inactive) in assay [15]; 93.8% (inactive) in assay [12]. The Her2 level in assay [2] is 95.5% (inactive). The inhibition in assay [7] is -6.71% (inactive); in [8] it was -2.22% (inactive); in assay [13] it was 0.525% (inactive). In addition, the growth inhibition was -22.2% (inactive) in assay [9] and -17.4% (inactive) in assay [10]. Besides, the viability increase in assay [11] was 0.08% (inactive). Also, in [14], the RAM network inhibition was 3.93% (inactive).

For `CCOc1ccc(N(CC(=O)Nc2cccc(OC)c2)S(=O)(=O)c2c(C)noc2C)cc1`, the viability in assay [1] is 91.5%; in assay [3], 91.5% (inactive); in [4], 72.4% (inactive); in [6] (setting [16]), 76.3%; in [6] (setting [17]), 59.6%; in assay [15] it was 71.8% (inactive). For the same compound, in assay [12], the viability was 70.9% (inactive). In addition, the Her2 level in assay [2] was 95% (inactive). Moreover, the differential viability (reversal) in [6] (H69AR cells + 2 uM doxorubicin) was -16.7% (inactive). In addition, the results for the inhibition in [7], in assay [8] and in [13] were -4.4% (inactive), -7.38% (inactive) and -0.41% (inactive), respectively. Also, the growth inhibition in [9] is -11.5% (inactive); in assay [10] it was 3.05% (inactive). Also, the viability increase in assay [11] was -4.75% (inactive). In assay [14], the RAM network inhibition was 4.24% (inactive).

On to `Cc1ccc(C)c(N2CCN(C(=O)c3cc4ccccn4n3)CC2)c1`, for which the viability in assay [1] was 91%; in assay [3], 91% (inactive); in assay [4], 90.1% (inactive); in assay [5] it was 99.8% (inactive); in assay [15], 91.7% (inactive); in [12], 92.5% (inactive). Also, the Her2 level in [2] was 85% (inactive). The inhibition in assay [7] is -4.74% (inactive); in assay [8] it was 8.33% (inactive); in [13] it was 0.805% (inactive). In addition, the growth inhibition is -8.86% (inactive) in assay [9] and 0.2% (inactive) in assay [10]. Further, in [11], the viability increase is -2.11% (inactive). Besides, in assay [14], the RAM network inhibition was 10.8% (inactive).

For the compound `Cc1ccc(C(=O)CSc2n[nH]c(-c3ccco3)n2)cc1C`, the viability in assay [1] was 106%; in assay [3], 106% (inactive); in assay [4] it was 99.2% (inactive); in assay [5], 101% (inactive); in [6] (setting [16]) it was 105%; in assay [6] (setting [17]), 101%. Moreover, the results for the viability in assay [15] and in assay [12] were 101% (inactive) and 107% (inactive), respectively. In addition, the Her2 level in assay [2] was 104% (inactive). Besides, the differential viability (reversal) in assay [6] (H69AR cells + 2 uM doxorubicin) is -3.95% (inactive). The inhibition in assay [7] was -4.68% (inactive); in assay [8], -4.67% (inactive); in [13], 0.765% (inactive). Besides, the growth inhibition in assay [9] is -13.8% (inactive); in assay [10] it was 3.79% (inactive). The RAM network inhibition in assay [14] is 0.94% (inactive).

Regarding `CCN(CC)c1ccc2cc(-c3nc4ccccc4[nH]3)c(=O)oc2c1`, the viability was 88% in [1]; 88% (inactive) in [3]; 20.9% (active) in assay [4]; 3.43% (active) in assay [5]; 3.78% in assay [6] (setting [16]); 3.43% in assay [6] (setting [17]). In addition, the Her2 level in assay [2] is 101% (inactive). In assay [6] (H69AR cells + 2 uM doxorubicin), the differential viability (reversal) is -0.345% (inactive). Besides, the inhibition in assay [7] was 0.13% (inactive); in [8], -6.39% (inactive); in assay [13], -1.12% (inactive). Further, the values for the growth inhibition in assay [9] and in assay [10] were -3.73% (inactive) and -16.3% (inactive), respectively. Also, the viability increase in [11] is -7.61% (inactive). Further, in assay [14], the RAM network inhibition is 0.92% (inactive).
